In all, about 1,600 compounds were measured (“plate-normalized OD600 growth (mean of duplicates)”: median about 0.31, lowest 2% from about 0.23 on). Only a selection was taken, and the lowest values are over-represented in it overall.
Tested on: Escherichia coli BW25113
Experiment: plate-normalized OD600 growth (mean of duplicates) (OD600 (normalized)); higher = more growth (less inhibition)
Conditions: 10 µM
Description: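 E. coli BW25113 in LB (100 µl, 96-well, no shaking) was exposed to 10 µM of each compound (here the ChemBridge subset of a ~30,000-member library) and grown at 37°C for 24 h or 15°C for 48 h, in duplicate. Growth was read as OD600 and the duplicate ODs were normalized across screening plates to correct plate-to-plate variation.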

| Structure (SMILES) | plate-normalized OD600 growth (temperature: 15°C, 48 h) | plate-normalized OD600 growth (temperature: 37°C, 24 h) |
| --- | --- | --- |
| CC(=O)Nc1cccc(NC(=O)Nc2cccc(Cl)c2)c1 | 0.236 | 0.585 |
| COc1cc(C)c(N)cc1C(C)C | 0.226 | 0.6 |
| COc1ccc(C)cc1NCc1ccc(SC)cc1 | 0.282 | 0.644 |
| CC1(C)CC(=O)C=C(Nc2ccc(F)c(F)c2)C1 | 0.247 | 0.617 |
| NC1CCCc2c1[nH]c1ccc([N+](=O)[O-])cc21 (centres undefined) | 0.173 | 0.552 |
| N#Cc1c(NC(=O)c2cc3ncc(Br)cn3n2)sc2c1CCCC2 | 0.263 | 0.623 |
| O=C(CC1Nc2ccccc2NC1=O)Nc1ccccc1 (centres undefined) | 0.24 | 0.597 |
| COc1ccc2nc3c(nc2c1)C(=O)c1ccccc1-3 | 0.234 | 0.611 |
| CCCC(=O)NC(c1ccccc1)c1ccccc1 | 0.265 | 0.637 |
| O=C(Nc1ccc(Cl)cc1)c1ccccc1Br | 0.264 | 0.633 |
| CCCCOC(=O)Nc1nnc(CCc2ccccc2)s1 | 0.265 | 0.623 |
| Clc1ccc(-c2csc(Nc3ccc4c(c3)OCO4)n2)cc1 | 0.24 | 0.61 |
| CC(c1ccccc1)N1CCC(=O)C2=C1CCCC2 (centres undefined) | 0.241 | 0.604 |
| CCN(CC)CCOc1ccccc1Br | 0.233 | 0.621 |
| Cc1cc([N+](=O)[O-])nn1CC(=O)NCC(C)C | 0.264 | 0.617 |
| CCC(CO)NC1=C([N+](=O)[O-])C(=O)CC(C)(C)C1 (centres undefined) | 0.282 | 0.666 |
| CCC1CCCCN1C(=O)c1cccs1 (centres undefined) | 0.225 | 0.613 |
| OC(COc1ccc(C23CC4CC(CC(C4)C2)C3)cc1)CN1CCOCC1 (centres undefined) | 0.243 | 0.592 |
| CN1CCCN(Cc2ccc([N+](=O)[O-])o2)CC1 | 0.258 | 0.607 |
| COc1cccc(Nc2nc(-c3ccc(OC)c(F)c3)cs2)c1 | 0.245 | 0.609 |
| CC1(C)CC(=O)C2=C(C1)Nc1ccccc1NC2c1ccc([N+](=O)[O-])s1 (centres undefined) | 0.231 | 0.604 |
| COc1cc(CN2CCSCC2)c([N+](=O)[O-])cc1OC | 0.23 | 0.6 |
| CC1(C)CC(=O)C2=C(C1)Nc1ccccc1NC2c1ccccc1F (centres undefined) | 0.25 | 0.618 |

| Structure (SMILES) | plate-normalized OD600 growth (temperature: 15°C, 48 h) | plate-normalized OD600 growth (temperature: 37°C, 24 h) |
| --- | --- | --- |
| CC1=C(C#N)C(c2cccnc2)C2=C(CC(c3ccc(Cl)cc3)CC2=O)N1 (centres undefined) | 0.225 | 0.623 |
| c1ccc(CCN2CCC(N3CCOCC3)CC2)cc1 | 0.239 | 0.618 |
| Cc1ccc(NCc2ccc([N+](=O)[O-])cc2)cc1C | 0.237 | 0.605 |
| O=C(NC1C[C@@H]1c1ccccc1)[C@@H]1CC1c1ccccc1 (some centres undefined) | 0.272 | 0.63 |
| COc1ccc(S(=O)(=O)N2CCCC(C)C2)cc1 (centres undefined) | 0.266 | 0.639 |
| CC(=O)Nc1ccc(S(=O)(=O)N2CCCC(CO)C2)cc1 (centres undefined) | 0.29 | 0.63 |
| CC(=O)NC(Cc1ccccc1)Cc1ccccc1 | 0.248 | 0.608 |
| Cc1cc(C)n(C(=O)c2ccccc2F)n1 | 0.251 | 0.635 |
| O=C(Nc1ccccc1NC(=O)c1ccccc1F)c1ccccc1F | 0.263 | 0.627 |
| CC(C)CS(=O)(=O)c1cccs1 | 0.253 | 0.616 |
| COc1cc(C(=O)n2c(C)nc3ccccc32)cc(OC)c1OC | 0.246 | 0.616 |
| COc1ccc(S(=O)(=O)N2CCCC2)cc1 | 0.219 | 0.612 |
| C=CCSc1nc(O)c(CC)c(=O)n1-c1ccccc1 | 0.233 | 0.62 |
| c1ccc2c(c1)CCN(Cc1ccncc1)C2 | 0.236 | 0.651 |
| CC(=O)c1ccc(OCCOc2ccc(C(C)=O)cc2)cc1 | 0.248 | 0.607 |
| O=C(O)CCCC(=O)Nc1ccc(Cl)c(Cl)c1 | 0.247 | 0.602 |
| O=C(Nc1ccncc1)c1ccc(Cl)cc1Cl | 0.263 | 0.623 |
| N#C/C(=C\c1ccc(Br)o1)c1nc(-c2ccccc2)cs1 | 0.246 | 0.6 |
| O=C1CCCc2c1nn(-c1ccccc1)[n+]2[O-] | 0.249 | 0.618 |
| CCSC1=C(C#N)C(c2ccc(Cl)cc2Cl)CC(=O)N1 (centres undefined) | 0.255 | 0.65 |
| CC(=O)N1CCC(NC2CCCCCC2)CC1 | 0.269 | 0.62 |
| COc1cc2c(cc1OC)C(c1cc(OC)c(OC)c(OC)c1)N(C)CC2 (centres undefined) | 0.244 | 0.624 |
| COc1ccc(N/C=C(/c2cc(O)ccc2O)[N+](=O)[O-])cc1 | 0.255 | 0.624 |

| Structure (SMILES) | plate-normalized OD600 growth (temperature: 15°C, 48 h) | plate-normalized OD600 growth (temperature: 37°C, 24 h) |
| --- | --- | --- |
| Cc1[nH]n(-c2ccccc2)c(=O)c1C=O | 0.224 | 0.605 |
| Clc1ccccc1N1CCN(Cc2ccc(Br)o2)CC1 | 0.245 | 0.606 |
| O=C(O)Cn1c2ccccc2c2cc([N+](=O)[O-])ccc21 | 0.226 | 0.625 |
| Cn1cccc1C1Nc2ccccc2NC2=C1C(=O)CC(C)(C)C2 (centres undefined) | 0.222 | 0.609 |
| N#CC1=C(N)N2C(=C(C#N)C1c1c(F)cccc1Cl)Sc1ccccc12 (centres undefined) | 0.27 | 0.622 |
| CCN1CCN(C/C=C/c2ccccc2)CC1 | 0.28 | 0.634 |
| Cc1nc(-c2ccccc2)cc(N2CCCC2)n1 | 0.253 | 0.616 |
| CCOc1ccc(C(=O)c2ccc([N+](=O)[O-])cc2Cl)cc1 | 0.265 | 0.637 |
| COc1cccc(OC)c1C(=O)N1CCN(Cc2cccc([N+](=O)[O-])c2)CC1 | 0.266 | 0.645 |
| CN1CCCN(Cc2cc(F)ccc2F)CC1 | 0.273 | 0.623 |
| Cc1[nH]nc2c1C(c1ccccc1I)C(C#N)=C(N)O2 (centres undefined) | 0.233 | 0.613 |
| Nc1nc2sc3c(c2cc1C(=O)N1CCOCC1)CCCC3 | 0.253 | 0.625 |
| Cc1cccc(NC(=O)COc2ccc(C)c(C)c2)c1 | 0.237 | 0.601 |
| C=CCOc1ccccc1CN1CCCN(C)CC1 | 0.217 | 0.595 |
| O=[N+]([O-])c1ccc(CNC2CCCC2)cc1 | 0.254 | 0.621 |
| Cc1ccc(OCCCCc2c(C)n[nH]c2C)cc1 | 0.276 | 0.62 |
| CN(CCc1ccccn1)Cc1ccc(Cl)c(Cl)c1 | 0.222 | 0.622 |
| c1cncc(-c2nc3c4c5c(sc4ncn3n2)CCCC5)c1 | 0.261 | 0.628 |
| CC(=O)c1sc(N2N=C(c3ccccc3)CC2c2ccccc2)nc1C (centres undefined) | 0.254 | 0.656 |
| O=C1c2ccccc2C(=O)C1c1nc2ccccc2[nH]1 | 0.269 | 0.667 |
| Cc1cc(=O)[nH]c(SCC(=O)Nc2ccc(Br)cc2)c1C#N | 0.214 | 0.594 |
